Measurements taken from PubChem BioAssay (NCATS).
Inconclusive results are not listed. Entries that show only a call come without a potency. Calls of active or inactive are those of the source. Unless noted, calls follow the shape of the dose curve; as a rule, active = well fitted curve in the direction sought with a large enough effect; inconclusive = small, poorly fitted or top-dose-only effect, or another doubt; inactive = no such curve, though single readings can be large; an effect the other way counts as inactive or inconclusive.

system: not listed separately; assay: Primary qHTS for small molecule stabilizers of the endoplasmic reticulum resident proteome: Secreted ER Calcium Modulated Protein (SERCaMP) assay (AID 1508630); settings: SH-SY5Y GLuc-SERCaMP (Gaussia luciferase released on ER calcium loss) secretion, thapsigargin, luminescence; series mostly up to 38.4 µM; also: potency is read from the fitted curve at half-maximal effect
Outline: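 The SH-SY5Y reporter protocol was run at 3 concentrations up to 38.3 uM (primary) or 11 concentrations (follow-up): 16 h compound, 100 nM thapsigargin for 4 h, then extracellular luciferase luminescence.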

**Q.** Which Potency does the source give for `CC(C)c1onc(-c2c(Cl)cccc2Cl)c1COc1ccc(/C=C/c2cccc(C(=O)O)c2)c(Cl)c1` here?
**A.** inactive

**Q.** Which Potency does the source give for `COc1cc2nccc(Oc3ccc(NC(=O)NC4CC4)c(Cl)c3)c2cc1C(N)=O` here?
**A.** inactive

**Q.** With `O=C(c1cc(Cc2n[nH]c(=O)c3ccccc23)ccc1F)N1CCN(C(=O)C2CC2)CC1` as the molecule, how does the Potency read?
**A.** inactive

**Q.** With `NC(=O)c1ccc(-c2nc(-c3ccc4c(c3)OCO4)c(-c3ccccn3)[nH]2)cc1` as the molecule, how does the Potency read?
**A.** inactive

**Q.** With `CCOc1ccn(-c2ccc(F)cc2)c(=O)c1C(=O)Nc1ccc(Oc2ccnc(N)c2Cl)c(F)c1` as the molecule, how does the Potency read?
**A.** inactive

**Q.** With `Cc1cnc(Nc2ccc(OCCN3CCCC3)cc2)nc1Nc1cccc(S(=O)(=O)NC(C)(C)C)c1` as the molecule, how does the Potency read?
**A.** inactive

**Q.** For `Cc1c(CCOc2ccc(C(=O)O)cc2)c2cc(Cl)ccc2n1C(c1ccccc1)c1ccccc1`, which Potency is on record?
**A.** inactive

**Q.** With `CC1(C)Cc2c(-c3ccccc3)c(-c3ccc(Cl)cc3)c(CC(=O)O)n2C1` as the molecule, how does the Potency read?
**A.** inactive

**Q.** Which Potency does the source give for `Oc1cccc(-c2nc(N3CCOCC3)c3oc4ncccc4c3n2)c1` here?
**A.** inactive

**Q.** For `CCOc1ccc(Cc2cc([C@@H]3O[C@H](CO)[C@@H](O)[C@H](O)[C@@H]3O)ccc2Cl)cc1`, which Potency is on record?
**A.** inactive

**Q.** For `N#CC[C@H](C1CCCC1)n1cc(-c2ncnc3[nH]ccc23)cn1`, which Potency is on record?
**A.** inactive

**Q.** For `CCCCCCCc1ccc(CCc2cccc(O)c2C(=O)O)cc1`, which Potency is on record?
**A.** inactive

**Q.** For `COc1ccccc1-c1cccc(-c2c(O)c3cc(C#N)c(Cl)cc3[nH]c2=O)c1`, which Potency is on record?
**A.** inactive

**Q.** With `CCC(C)(C)C(=O)O[C@H]1C[C@@H](C)C=C2C=C[C@H](C)[C@H](CC[C@@H]3C[C@@H](O)CC(=O)O3)[C@H]21` as the molecule, how does the Potency read?
**A.** inactive

**Q.** With `Cc1cnc(NC(=O)C2=C(O)c3ccccc3S(=O)(=O)N2C)s1` as the molecule, how does the Potency read?
**A.** inactive

**Q.** For `CS(=O)(=O)c1ccc(C(=O)Nc2ccc(Cl)c(-c3ccccn3)c2)c(Cl)c1`, which Potency is on record?
**A.** inactive

**Q.** For `Cc1ccc(NC(=O)c2cccc(C(C)(C)C#N)c2)cc1Nc1ccc2ncn(C)c(=O)c2c1`, which Potency is on record?
**A.** inactive

**Q.** With `OCCC#Cc1nc(-c2ccc(F)cc2)c(-c2ccncc2)n1CCCc1ccccc1` as the molecule, how does the Potency read?
**A.** inactive

**Q.** With `CCC(C)n1ncn(-c2ccc(N3CCN(c4ccc(OC[C@H]5CO[C@](Cn6cncn6)(c6ccc(Cl)cc6Cl)O5)cc4)CC3)cc2)c1=O` (stereo not given in full) as the molecule, how does the Potency read?
**A.** inactive

**Q.** For `Cc1cc(C=c2sc3nc4ccccc4n3c2=O)c(C)n1-c1ccccc1`, which Potency is on record?
**A.** inactive

**Q.** Which Potency does the source give for `N=c1nc(N2CCCCC2)cc(N)n1O` here?
**A.** inactive

**Q.** With `Cn1c(=O)c(F)c(Nc2ccc(I)cc2F)c2c(=O)n(C[C@@H](O)CO)cnc21` as the molecule, how does the Potency read?
**A.** inactive

**Q.** For `CCC(=O)N[C@H]1CC[C@H](C(=O)N(C)c2ccc(-c3nc4ccccc4o3)cc2)C1`, which Potency is on record?
**A.** inactive

**Q.** With `CNC[C@H](O)c1cccc(O)c1` as the molecule, how does the Potency read?
**A.** inactive

**Q.** For `O=C(Nc1cccnc1)N1CCC(Cc2cccc(Oc3ccc(C(F)(F)F)cn3)c2)CC1`, which Potency is on record?
**A.** inactive

**Q.** With `Cn1cc(-c2ccc3nnc(C(F)(F)c4ccc5ncccc5c4)n3n2)cn1` as the molecule, how does the Potency read?
**A.** 14.9 µM (active)

**Q.** With `CCOc1cc(C(=O)Nc2ccc(Cl)c(-c3nc4ccccc4[nH]3)c2)cc(OCC)c1OCC` as the molecule, how does the Potency read?
**A.** inactive

**Q.** Which Potency does the source give for `Cc1ccc(-n2nc(C(C)(C)C)cc2NC(=O)Nc2ccc(OCCN3CCOCC3)c3ccccc23)cc1` here?
**A.** inactive

**Q.** Which Potency does the source give for `C[C@]12CC[C@H](O)CC1=CC[C@@H]1[C@H]2CC[C@]2(C)C(c3cccnc3)=CC[C@H]12` here?
**A.** inactive

**Q.** With `CC(=O)NC(C)c1ccc(Oc2ccc(OC(C)C)cc2)cc1` (stereo not given) as the molecule, how does the Potency read?
**A.** inactive

**Q.** With `C[C@]12CCC(=O)C=C1CC[C@@H]1[C@@H]2[C@@H](O)C[C@@]2(C)[C@H]1CC[C@]2(O)C(=O)CO` as the molecule, how does the Potency read?
**A.** inactive

**Q.** For `COc1ccc(C2=N[C@H](c3ccc(Cl)cc3)[C@H](c3ccc(Cl)cc3)N2C(=O)N2CCNC(=O)C2)c(OC(C)C)c1`, which Potency is on record?
**A.** inactive

**Q.** With `Cc1ccc2c(c1)C(=O)[C@@]1(O)CCN(c3ccccc3)C1=N2` as the molecule, how does the Potency read?
**A.** inactive

**Q.** With `CCOC(=O)C1=C[C@@]2(CC)CCCN3CCc4c(n1c1ccccc41)[C@H]32` as the molecule, how does the Potency read?
**A.** inactive

system: not listed separately; assay: A High-Content qHTS Against Drug Library for the Identification of Small Molecules that Inhibit DYT1 Early Onset Primary Dystonia-Associated Cell Pathology (AID 1645839; calls by dose curve); settings: HEK293 Flp-In EGFP-delE TorsinA, punctate imaging, 48 h; series mostly up to 46.1 µM
Outline: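 Cells were seeded and left for 24 h, then dosed with compound alongside tetracycline induction of mutant EGFP-TorsinA. They were incubated for 48 h, fixed in 4% paraformaldehyde, permeabilized and imaged for mislocalization (%pathology) and cell count.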

**Q.** Which Potency does the source give for `Cc1cnc(NC(=O)C2=C(O)c3ccccc3S(=O)(=O)N2C)s1` here?
**A.** inactive

**Q.** With `CNC[C@H](O)c1cccc(O)c1` as the molecule, how does the Potency read?
**A.** inactive

**Q.** For `C[C@]12CCC(=O)C=C1CC[C@@H]1[C@@H]2[C@@H](O)C[C@@]2(C)[C@H]1CC[C@]2(O)C(=O)CO`, which Potency is on record?
**A.** inactive

target: Cytochrome P450 2D6 (Homo sapiens) (UniProt P10635); assay: Cytochrome P450 family 2 subfamily D member 6 (CYP2D6) small molecule antagonists: luciferase biochemical (cell-free) qHTS assay (AID 1645840; active = well fitted curve in the direction sought with a large enough effect in the repeat runs; an effect the other way counts as inactive or inconclusive; also: nearly all actives have a fitted effect of over 55% in size; also: potency is read from the fitted curve at half-maximal effect); settings: P450-Glo CYP2D6 enzyme, luciferin luminescence, 1 h; series mostly up to 57.4 µM
Outline: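 P450-Glo CYP2D6 system: proluciferin substrate converted by enzyme to luciferin, read by luminescence proportional to activity. Enzyme-substrate mix with compound 10 min at room temperature, then NADPH regeneration 1 h before detection reagent.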

Chain of Cytochrome P450 2D6 (Homo sapiens) (P10635 whole entry, looked up): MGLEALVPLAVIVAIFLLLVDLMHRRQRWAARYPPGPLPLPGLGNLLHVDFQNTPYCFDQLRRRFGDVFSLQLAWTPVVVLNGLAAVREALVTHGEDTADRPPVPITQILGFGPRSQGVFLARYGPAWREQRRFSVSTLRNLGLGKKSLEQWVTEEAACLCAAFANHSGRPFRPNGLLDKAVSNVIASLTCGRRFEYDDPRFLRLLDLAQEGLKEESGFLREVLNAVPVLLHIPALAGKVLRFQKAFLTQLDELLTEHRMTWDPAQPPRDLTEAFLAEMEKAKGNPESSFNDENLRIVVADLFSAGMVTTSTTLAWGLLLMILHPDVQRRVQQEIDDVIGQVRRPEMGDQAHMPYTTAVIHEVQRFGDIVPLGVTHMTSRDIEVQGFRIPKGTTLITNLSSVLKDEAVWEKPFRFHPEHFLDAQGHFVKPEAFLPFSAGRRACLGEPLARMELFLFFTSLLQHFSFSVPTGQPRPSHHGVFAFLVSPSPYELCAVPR

**Q.** For `COc1cc2nccc(Oc3ccc(NC(=O)NC4CC4)c(Cl)c3)c2cc1C(N)=O`, which Potency is on record?
**A.** inactive

**Q.** For `CCOc1ccn(-c2ccc(F)cc2)c(=O)c1C(=O)Nc1ccc(Oc2ccnc(N)c2Cl)c(F)c1`, which Potency is on record?
**A.** inactive

**Q.** Which Potency does the source give for `Cc1cnc(NC(=O)C2=C(O)c3ccccc3S(=O)(=O)N2C)s1` here?
**A.** inactive

**Q.** For `Cc1ccc(NC(=O)c2cccc(C(C)(C)C#N)c2)cc1Nc1ccc2ncn(C)c(=O)c2c1`, which Potency is on record?
**A.** 12 µM (active)

**Q.** With `CCC(C)n1ncn(-c2ccc(N3CCN(c4ccc(OC[C@H]5CO[C@](Cn6cncn6)(c6ccc(Cl)cc6Cl)O5)cc4)CC3)cc2)c1=O` (stereo not given in full) as the molecule, how does the Potency read?
**A.** inactive

**Q.** Which Potency does the source give for `N=c1nc(N2CCCCC2)cc(N)n1O` here?
**A.** 7.76 µM (active)

**Q.** For `CNC[C@H](O)c1cccc(O)c1`, which Potency is on record?
**A.** inactive

**Q.** With `C/C(=C\C(=O)Nc1ccccc1C(=O)O)c1ccc2ccccc2c1` as the molecule, how does the Potency read?
**A.** inactive

**Q.** With `O=C(Nc1cccnc1)N1CCC(Cc2cccc(Oc3ccc(C(F)(F)F)cn3)c2)CC1` as the molecule, how does the Potency read?
**A.** 4.25 µM (active)

**Q.** With `CCOc1cc(C(=O)Nc2ccc(Cl)c(-c3nc4ccccc4[nH]3)c2)cc(OCC)c1OCC` as the molecule, how does the Potency read?
**A.** inactive

**Q.** With `Cc1ccc(-n2nc(C(C)(C)C)cc2NC(=O)Nc2ccc(OCCN3CCOCC3)c3ccccc23)cc1` as the molecule, how does the Potency read?
**A.** 4.9 µM (active)

**Q.** For `C[C@]12CCC(=O)C=C1CC[C@@H]1[C@@H]2[C@@H](O)C[C@@]2(C)[C@H]1CC[C@]2(O)C(=O)CO`, which Potency is on record?
**A.** inactive

**Q.** For `Cc1ccc2c(c1)C(=O)[C@@]1(O)CCN(c3ccccc3)C1=N2`, which Potency is on record?
**A.** inactive
